# Experimental data as given in PubChem BioAssay.
# Results filed as inconclusive are left out. The source made the active and inactive calls.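 How the source made its calls, unless noted: active means viability at or under a set limit in both replicates, limit being median viability minus 3 SD (cut at about 48% in these data, passing the limit was not always enough); inconclusive means at or under the limit in just one replicate; inactive means at or above the limit in both replicates.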
# Assays:
# [1] = Her2 expression decrease, cell viability multiplex – SKBR3 breast tumor cells, AlphaScreen, ATP viability, primary screen (AID 461;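 active means Her2 level under about 52% in both replicate screens, with viability over 70% of control, limit read from the data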;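 on Her2 level: lower value means less Her2 protein in the cells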;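 on viability: percent of carrier control wells set as 100% viability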); conditions: SKBR3 Her2 protein level, 18-24 h, measured here: SKBR3 viability, ATP luminescence, at 10 µM
# [2] = target: Receptor tyrosine-protein kinase erbB-2 (Homo sapiens) (UniProt P04626); assay: as above; conditions: 18-24 h, at 10 µM, stronger effect = lower value
# Sequence of Receptor tyrosine-protein kinase erbB-2 (Homo sapiens) (P04626 whole entry, looked up): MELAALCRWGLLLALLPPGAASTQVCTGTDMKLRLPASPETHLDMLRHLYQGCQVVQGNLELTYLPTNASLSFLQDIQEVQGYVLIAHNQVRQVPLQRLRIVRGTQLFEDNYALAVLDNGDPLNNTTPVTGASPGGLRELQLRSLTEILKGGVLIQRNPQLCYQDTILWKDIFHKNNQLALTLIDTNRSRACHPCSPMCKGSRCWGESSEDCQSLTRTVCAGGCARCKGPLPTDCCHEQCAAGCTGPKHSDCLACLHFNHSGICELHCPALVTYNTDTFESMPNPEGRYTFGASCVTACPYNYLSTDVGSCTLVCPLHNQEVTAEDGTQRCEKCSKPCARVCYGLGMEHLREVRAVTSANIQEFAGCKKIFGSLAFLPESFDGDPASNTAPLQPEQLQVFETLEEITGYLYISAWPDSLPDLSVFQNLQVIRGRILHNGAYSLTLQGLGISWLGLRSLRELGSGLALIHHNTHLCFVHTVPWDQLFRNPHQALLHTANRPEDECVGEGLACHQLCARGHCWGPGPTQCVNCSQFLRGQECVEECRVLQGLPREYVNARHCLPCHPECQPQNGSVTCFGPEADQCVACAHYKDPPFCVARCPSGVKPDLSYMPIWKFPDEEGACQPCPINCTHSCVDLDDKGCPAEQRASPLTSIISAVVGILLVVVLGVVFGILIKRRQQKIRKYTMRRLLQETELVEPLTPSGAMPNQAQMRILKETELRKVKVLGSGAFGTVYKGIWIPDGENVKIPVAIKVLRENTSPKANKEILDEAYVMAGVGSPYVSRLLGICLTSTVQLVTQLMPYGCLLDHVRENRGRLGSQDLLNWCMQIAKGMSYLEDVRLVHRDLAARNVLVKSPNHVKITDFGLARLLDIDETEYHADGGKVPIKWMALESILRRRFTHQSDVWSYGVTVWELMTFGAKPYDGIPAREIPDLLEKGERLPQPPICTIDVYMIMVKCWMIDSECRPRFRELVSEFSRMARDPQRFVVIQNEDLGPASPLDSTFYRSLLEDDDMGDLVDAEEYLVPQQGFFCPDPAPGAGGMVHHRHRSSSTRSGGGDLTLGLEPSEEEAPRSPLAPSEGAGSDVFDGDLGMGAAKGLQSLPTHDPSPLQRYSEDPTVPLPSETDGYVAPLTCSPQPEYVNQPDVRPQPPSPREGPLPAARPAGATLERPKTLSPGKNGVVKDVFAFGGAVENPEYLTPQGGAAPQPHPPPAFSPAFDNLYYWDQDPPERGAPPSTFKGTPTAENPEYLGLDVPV
# [3] = reduced viability of SK-BR-3 breast cancer cells – cell-based, 24 h, human, pilot screen (AID 572;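 active means viability at or below 10% of carrier control in both of two separate runs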;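 further: compound exposure lasted between 18 and 24 h rather than exactly 24 h; 100% = carrier-treated control wells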); conditions: SK-BR-3 viability, CellTiter-Glo luminescence, at 10 µM, stronger effect = lower value
# [4] = HUVEC growth inhibition – cell-based, human, primary screen (AID 575;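 active means viability at or below 30% in both replicate assays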;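 further: 100% = median of untreated cell wells with 0.1% DMSO on each plate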); conditions: HUVEC proliferation, CellTiter-Glo luminescence, 72 h; at 10 µM; stronger effect = lower value
# [5] = H69AR cell proliferation blockers – human, duplicate replicates, primary screen (AID 580); conditions: H69AR lung tumor cells viability, ATP luminescence, 72 h; at 10 µM; stronger effect = lower value;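 further: 100% = mean luminescence of untreated wells and 0% = no signal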
# [6] = MRP1 drug-resistance reversers in H69AR cells – cell-based, doxorubicin co-treatment, pilot screen (AID 601;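 active means viability loss from added drug above about 55%, and viability with drug at most 40%, in both replicates, limit read from the data, passing the limit was not always enough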); conditions: CellTiter-Glo, 72 h, at 10 µM; for differential viability (reversal): stronger effect = higher value
# [7] = yeast transport mutant growth inhibition pilot in 384-well plates, post-Golgi transport modulator project (AID 636; in the data active means inhibition above about 31%); conditions: absorbance 615 nm, about 18 h, stronger effect = higher value
# [8] = growth suppression of yeast trafficking mutant, preliminary HTS, modulators of trafficking downstream of Golgi apparatus project, 1536-format plate, OD 615 nm (AID 637; in the data active means inhibition above about 30%); conditions: yeast transport mutant growth, absorbance 615 nm, 18 h; stronger effect = higher value
# [9] = S. cerevisiae growth inhibition in permissive medium (OD615), pilot counter-assay for S. cerevisiae lifespan shortening project, permissive growth control (AID 705;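 active means growth inhibition above 25% in both replicates, a cutoff set 3 SD above the mean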); conditions: OD615, 24 h, at 10 µM, stronger effect = higher value
# [10] = S. cerevisiae growth inhibition in restrictive medium, OD615, pilot screen, restrictive growth control, yeast lifespan reduction project (AID 706;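 active means growth inhibition above a set limit, 3 SD over mean compound inhibition, in both replicates, cut at about 43% in these data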;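 further: modified DeaD lifespan yeast strain shifted to restrictive glucose medium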); conditions: OD615, 48 h, at 10 µM, stronger effect = higher value
# [11] = doxorubicin toxicity protection in MRP-1 cells – H69AR cells, CellTiter-Glo, duplicate, MRP-1 activator project, pilot screen (AID 807;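 active means viability increase at or above a cutoff of the median across tested compounds plus 3 SD, cut at about 8.5% in these data, passing the limit was not always enough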;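 further: compound pretreatment 18-22 h then 72 h combined with doxorubicin; 0% = doxorubicin alone and 100% = vehicle without doxorubicin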); conditions: H69AR viability with doxorubicin, CellTiter-Glo luminescence; at 10 µM; stronger effect = higher value
# [12] = viability of HCT116 without oncogenic beta-catenin – human colon tumor cells, pilot screen (AID 823;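 active means cell viability at or below a set limit in both duplicate runs, the limit being the all-compound median minus 4 SD, cut at about 23% in these data, passing the limit was not always enough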;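 further: 0% = wells killed by 20 µM Hyamine and 100% = untreated DMSO cell wells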); conditions: HCT116 beta-catenin knockout viability, CellTiter-Glo, 60 h; at 10 µM; stronger effect = lower value
# [13] = viability of PTEN-null HCT116 cells – cell-based, HCT116 clonal line, CellTiter-Glo, pilot screen (AID 824;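 active means viability at or below 27.92% in each of two runs, the all-compound median minus 4 SD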;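 further: 0% = 20 µM Hyamine control and 100% = vehicle cell control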); conditions: HCT116 PTEN-deleted viability, 60 h, at 10 µM, stronger effect = lower value
# [14] = RAM pathway blockade in budding yeast – dse1pr::URA3 reporter, 5-FOA selection, pilot screen (AID 869;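 active means inhibition over a set limit, the all-compound mean plus 3 SD, in both replicate runs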;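 further: 0% = DMSO wells with no growth and 100% = 10 µM 1-NA-PP1 with full growth; RAM network block rescues cells from 5-FOA so hits raise OD615 growth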); conditions: S. cerevisiae dse1pr::URA3 5-FOA growth, OD615, 2 d; at 10 µM; stronger effect = higher value; strain carries analog-sensitive mutant Cbk1 kinase
# [15] = RAM signaling pathway blockade in yeast – S. cerevisiae, Pdr1DBD-CYC8 efflux-inhibited sensitized strain, primary screen (AID 1298;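 active means RAM network inhibition above 8.4% in each of two replicates, 3 SD over the compound average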;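 further: 0% = DMSO untreated cells without growth and 100% = 10 µM 1-NA-PP1 full growth; higher means more yeast growth rescued from 5-FOA killing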); conditions: S. cerevisiae cbk1-as DSE1-URA3 strain, 5-FOA growth OD615, 2 d; at 50 µM; stronger effect = higher value
# [16] = H69AR cells + 2 uM doxorubicin, measured here: viability with 2 uM doxorubicin, stronger effect = lower value
# [17] = H69AR cells, compound alone cytotoxicity
SMILES,viability [1],Her2 level [2],viability [3],viability [4],viability [5],differential viability (reversal) ([6]; H69AR cells + 2 uM doxorubicin),"viability [6, 16]","viability [6, 17]",inhibition [7],inhibition [8],growth inhibition [9],growth inhibition [10],viability increase [11],viability [12],viability [13],inhibition [14],RAM network inhibition [15]
O=C(NCc1cccs1)C(Cc1ccccc1)n1cccc1 (stereo not given),114%,110% (inactive),114% (inactive),106% (inactive),94.6% (inactive),8.57% (inactive),86%,94.6%,-1.67% (inactive),-5.67% (inactive),3.97% (inactive),-4.98% (inactive),0.04% (inactive),92.6% (inactive),89.9% (inactive),3.21% (inactive),3.72% (inactive)
COc1ccc(-n2nnnc2SCC(=O)N2CCOCC2)cc1,93%,92% (inactive),93% (inactive),83.8% (inactive),89.2% (inactive),0.58% (inactive),88.6%,89.2%,-4.67% (inactive),-0.5% (inactive),-2.94% (inactive),-5.96% (inactive),-1.07% (inactive),96.2% (inactive),98.8% (inactive),0.85% (inactive),3.08% (inactive)
COc1ccc(S(=O)(=O)NCC(c2cccnc2)N2CCN(C)CC2)cc1C (stereo not given),97%,98.5% (inactive),97% (inactive),80.9% (inactive),91% (inactive),-2.52% (inactive),93.5%,91%,-0.64% (inactive),-2% (inactive),1.16% (inactive),-9.37% (inactive),-2.64% (inactive),97.8% (inactive),96.1% (inactive),2.23% (inactive),0.11% (inactive)
COc1ccccc1NC1=C(C)C(=O)CC1,98%,72% (inactive),98% (inactive),90.4% (inactive),88.7% (inactive),14.5% (inactive),74.1%,88.7%,-7.43% (inactive),-0.67% (inactive),-1.07% (inactive),-11.9% (inactive),-4.17% (inactive),75.4% (inactive),85.5% (inactive),1.62% (inactive),-0.26% (inactive)
COC(=O)CSC1=NS(=O)(=O)c2ccccc21,143%,92% (inactive),143% (inactive),60% (inactive),62.6% (inactive),-26.7% (inactive),89.3%,62.6%,-7.43% (inactive),-2.3% (inactive),94.3% (active),98.3% (active),-0.32% (inactive),99.4% (inactive),96.4% (inactive),-0.34% (inactive),-1.77% (inactive)
CCOc1ccc(NC(=O)CN(c2cc(C)cc(C)c2)S(=O)(=O)c2c(C)noc2C)cc1,94%,90.5% (inactive),94% (inactive),85.2% (inactive),74.7% (inactive),0.455% (inactive),74.2%,74.7%,1.67% (inactive),-1.83% (inactive),-19.5% (inactive),-16.8% (inactive),-3.54% (inactive),102% (inactive),97.2% (inactive),2.2% (inactive),8.99% (inactive)
Cc1ccccc1CSc1nnc(C)c(=O)[nH]1,90%,106% (inactive),90% (inactive),104% (inactive),97.2% (inactive),4.72% (inactive),92.5%,97.2%,-3.2% (inactive),-0.17% (inactive),-7.61% (inactive),-2.98% (inactive),-1.7% (inactive),98.8% (inactive),99% (inactive),0.815% (inactive),1.17% (inactive)
Cn1nnc2cc(C(=O)N3CCCCCC3)ccc21,81.5%,99.5% (inactive),81.5% (inactive),81.7% (inactive),105% (inactive),10.6% (inactive),94.3%,105%,-4.73% (inactive),-6.23% (inactive),-10.5% (inactive),-19.7% (inactive),-0.53% (inactive),109% (inactive),96% (inactive),0.345% (inactive),1.87% (inactive)
Nc1nc(N2CCCCC2)nc(N(c2ccccc2)c2ccccc2)n1,107%,104% (inactive),107% (inactive),69.3% (inactive),70.6% (inactive),-4.36% (inactive),75%,70.6%,-5.2% (inactive),-2.33% (inactive),-12.8% (inactive),8% (inactive),-1.3% (inactive),89.5% (inactive),87.1% (inactive),0.36% (inactive),1.36% (inactive)
CC(=O)Nc1cc(N2C(=O)CCC2=O)ccc1Cl,93%,97% (inactive),93% (inactive),110% (inactive),103% (inactive),12.4% (inactive),90.5%,103%,0.4% (inactive),6.45% (inactive),-10.2% (inactive),-12.5% (inactive),-1.29% (inactive),102% (inactive),103% (inactive),1.19% (inactive),1.88% (inactive)
